Screening results (PubChem)
HP1b binding inh: HTS for Inhibitors of HP1-beta Chromodomain Interactions with Methylated Histone Tails; AlphaScreen HP1-beta / biotin-H3K9me3 peptide binding; Potency, µM (top dose mostly 114 µM), inactives show at the top dose activity change, negative = inhibition, hits mostly inhibitors; 0.56% of 390,000 active; AID 540317, 2011; also: potency is read from the fitted curve at half-maximal effect; nearly all actives have a fitted effect of over 70% in size
Target sequence (P83916 whole entry, looked up): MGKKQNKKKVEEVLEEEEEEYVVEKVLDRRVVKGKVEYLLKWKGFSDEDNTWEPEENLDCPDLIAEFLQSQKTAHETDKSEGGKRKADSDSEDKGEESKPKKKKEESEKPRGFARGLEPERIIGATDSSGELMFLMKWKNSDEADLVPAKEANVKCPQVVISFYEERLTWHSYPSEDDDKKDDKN
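AlphaScreen: HP1-beta (50 nM) preformed 30 min with biotin-H3(1-18)K9me3 peptide (50 nM) in PBS pH 7.4, 0.01% Tween-20. Compound added for 30 min at RT, then streptavidin donor/nickel chelate acceptor beads (10 ug/mL) for 30 min.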
BAZ2B block: qHTS Assay for Inhibitors of BAZ2B; Bromodomain adjacent to zinc finger domain protein 2B (Homo sapiens), Q9UIF8; AlphaScreen BAZ2B-H3K14Ac peptide displacement; Potency, µM (highest dose often 114 µM), without a hit: at the highest dose activity change, negative = inhibition, hits mostly inhibitors; 4.4% of 360,000 active; also: potency is read from the fitted curve at half-maximal effect; % is scaled to controls: 0 for no effect and ±100 for the full control effect; nearly all actives have a fitted effect of over 60% in size
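Compounds, titrated to a top concentration of 110 uM, were incubated 30 min at room temperature with preformed BAZ2B/acetyl-K14 H3 peptide complex (50 nM each). Proximity signal was measured by AlphaScreen after 20 min with beads.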
Six1-Eya2 inh: qHTS Assay for Inhibitors of the Six1/Eya2 Interaction. 0.56% of 360,000 active. activity change, % (no concentration beside the values). Homeobox protein SIX1 (Homo sapiens) + Protein phosphatase EYA2 (Homo sapiens), …. AlphaScreen GST-Six1/His-Eya2 binding, biochemical; stronger effect = lower value; in the data active = activity change below about -65%; inconclusive = mostly about -30% to -63%; also: % is scaled to controls: 0 for no effect and ±100 for the full control effect
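Compounds are tested against tagged Six1 and Eya2 proteins bridged by glutathione donor and nickel acceptor beads; after a one-hour incubation at 37 °C without light, AlphaScreen emission is recorded.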
G9a inh: qHTS Assay for Inhibitors of Histone Lysine Methyltransferase G9a | G9a H3K9 monomethylation, AlphaScreen, 2 h | Potency, µM (top dose mostly 102 µM), for the others: top-dose activity, negative = inhibition, usual class: inhibitors | 8.8% of 350,000 active | Histone-lysine N-methyltransferase EHMT2 (Homo sapiens), Q96KQ7 | AID 504332, 2011; also: potency is read from the fitted curve at half-maximal effect; % is scaled to controls: 0 for no effect and ±100 for the full control effect; nearly all actives have a fitted effect of over 75% in size
Target sequence (Q96KQ7 913-1193 limits assumed): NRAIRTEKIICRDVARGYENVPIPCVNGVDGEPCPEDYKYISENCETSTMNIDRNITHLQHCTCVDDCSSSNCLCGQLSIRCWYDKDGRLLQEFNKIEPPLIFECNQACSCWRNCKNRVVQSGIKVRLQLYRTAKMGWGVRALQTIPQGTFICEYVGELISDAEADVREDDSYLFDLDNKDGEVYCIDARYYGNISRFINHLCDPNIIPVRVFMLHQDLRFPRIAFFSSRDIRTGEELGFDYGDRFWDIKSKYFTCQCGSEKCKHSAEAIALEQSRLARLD
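Signal arises when biotinylated H3K9 peptide, once monomethylated, bridges streptavidin donor and antibody-captured acceptor beads. Enzyme at 20 nM was preincubated 15 min with test compounds; peptide 500 nM and SAM 20 uM then reacted for 2 h.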
JMJD2A Tudor: qHTS Assay for Inhibitors of JMJD2A-Tudor Domain | Lysine-specific demethylase 4A (Homo sapiens), O75164 | AlphaScreen JMJD2A-Tudor / H3K4me3 peptide binding | Potency, µM (series often up to 114 µM), inactives show at the top dose activity change, negative = inhibition, hits mostly inhibitors | 4.4% of 390,000 active | AID 504339, 2011; also: potency is read from the fitted curve at half-maximal effect; % is scaled to controls: 0 for no effect and ±100 for the full control effect; nearly all actives have a fitted effect of over 50% in size
CtBP-E1A blk: qHTS Assay for Inhibitors of the CtBP/E1A Interaction | AlphaScreen GST-E1A/His-CtBP binding, 1536-well; stronger effect = lower value | activity change, % (test concentration not listed) | 0.49% of 340,000 active | AID 651724, 2012; in the data active = activity change below about -65%; inconclusive = mostly about -30% to -63%; also: % is scaled to controls: 0 for no effect and ±100 for the full control effect
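In 5 uL wells, 23 nL compound meets equimolar GST-E1A and His-CtBP (5X stock 125 nM each) for 2 h, 37 °C. Beads (5X, 50 ug/mL) then 1 h, 37 °C, dark.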
* hit, by the source's call; ? = inconclusive; · = not tested or not shown; [ ] = remark or other dose. Hits are enriched below; roughly 10% of the tested compounds scored in any of these assays. Unless noted, calls follow the shape of the dose curve; as a rule, active = well fitted inhibition curve with a large enough effect; inconclusive = small, poorly fitted or top-dose-only effect; inactive = no such curve, though single readings can be large or run the other way.

SMILES	HP1b binding inh	BAZ2B block	Six1-Eya2 inh	G9a inh	JMJD2A Tudor	CtBP-E1A blk
COc1ccc2c(c1)CCC1(C)CC(=O)C(Br)=C21 (stereo not drawn)	·	·	-16	·	·	-3
Cn1cc(S(=O)(=O)Nc2ccc3c(c2)OCCO3)cn1	26%	3%	2	-37%	-20%	11
CCOc1ccc(-n2c(SCC(=O)N3CCc4ccccc43)nc3c([nH]c4ccccc43)c2=O)cc1	14%[57 µM]	3%	·	6%[59 µM]	-14%	·
Cc1c(Cl)cccc1-c1ccc(C(=O)N2CCN(c3ccc([N+](=O)[O-])cc3)CC2)o1	16%	-37%	-4	?	-24%	-2
CCOC(=O)CN1CC23C=CC(O2)C(C(=O)Nc2ccc(OC)cc2OC)C3C1=O (stereo not drawn)	51%	3%	-3	50µM*	-13%	4
Cc1ccc2nc(-c3ccc(NC(=O)CNC4CC4)cc3)sc2c1	-20%	45µM*	-3	7.1µM*	?	8
Cc1ccc(NC(=O)CNCc2ccccc2)cc1Br	?	50µM*	5	7.9µM*	0.79µM*	1
OC[C@@H](O)[C@H](O)C(/C=N/Nc1ccccc1)=N\Nc1ccccc1	?	?	-4	?	79µM*	-8
COc1ccc(C(=O)Nc2cccc(OC(=O)c3ccco3)c2)cc1	-10%	13%	2	50µM*	-14%	0
CCN(c1ccccc1)c1nc(N)nc(C#N)n1	11%[57 µM]	·	·	·	3%[57.1 µM]	·
CCCNC(=S)Nc1ccc2nc(-c3ccccn3)c(-c3ccccn3)nc2c1	42%	0%	-4	13µM*	-11%	-4
Cc1ccc(-n2c(C)c([N+](=O)[O-])c3ccc(O)cc32)cc1	·	-4%	·	50µM*	·	·
Cc1ccc(NC(=O)CNCc2ccccc2)c(Br)c1	37%	5%	6	51%[59 µM]	-12%	3
Oc1ccc(C2=NNC(=NCc3ccc4c(c3)OCO4)SC2)c(O)c1	4%	?	-13	?	-29%	-19
Cc1ccc(-c2nnc(Nc3ccc(Cl)cc3)c3ccccc23)cc1S(=O)(=O)N1CCOCC1	18%	4%	·	-28%[59 µM]	-23%	·
Cc1ccc(S(=O)(=O)N/N=C\c2ccc(Cl)c([N+](=O)[O-])c2)cc1	-4%	?	-14	7.9µM*	?	6
CC1=NN(c2ccccc2)C(=O)C1C(=O)c1ccccc1 (stereo not drawn)	0%	-37%	9	?	?	5
Cc1ccn(-c2ccc(NC(=O)c3cccs3)cc2)n1	7%	3%	-7	71µM*	-10%	-4
Cc1ccc(-c2nc(C(=O)NC3CCCCCC3)no2)cc1	46%	·	7	·	16µM*	2
O=S(=O)(c1cc(Cl)ccc1Cl)N1CCN2CCCC2C1 (stereo not drawn)	22%	-9%	9	-9%	0%	9
CCOC(=O)CC(=O)CSc1nc(-c2ccccc2)cc(-c2ccccc2)c1C#N	44%	11%	14	31%	16%	8
Cc1nc(SCC(=O)Nc2ccccc2Cl)cc(-c2ccccc2)n1	15%	6%	·	15%[59 µM]	-14%	·
CC(=O)/C(N=Nc1cc2c(cc1[N+](=O)[O-])OCCO2)=C(\C)O	-11%	-10%	-3	-13%	18µM*	0
Cc1cc(Nc2ccccc2Cl)c2ccccc2n1	12%	·	-12	·	-13%	-6
CCN1CCCC1CNC(=O)CN(C)S(=O)(=O)c1ccc(Cl)cc1 (stereo not drawn)	10%	3%	-2	-6%	4%	6
SMILES	HP1b binding inh	BAZ2B block	Six1-Eya2 inh	G9a inh	JMJD2A Tudor	CtBP-E1A blk
CCOc1ccc(NC(=O)CN2CCN(CC(=O)Nc3cc(OC)cc(OC)c3)CC2)cc1	25%	1%	0	?	-14%	2
Cc1ccc(S(=O)(=O)c2c(COC(=O)c3ccccc3Cl)c(-c3ccccc3)nn2C)cc1	27%	6.3µM*	6	-2%	1%	-3
CCCC1(C)C(C#N)(C#N)C1(C#N)C#N	·	·	·	8.9µM*	·	·
CSc1cccc(NC(=S)N2CCC(c3ccccc3)C2)c1 (stereo not drawn)	56%	-26%	-6	0%	-26%	-10
O=C(OCC(=O)N1CCOCC1)c1cc2ccccc2oc1=O	29%	5%	3	30%[12.7 µM]	-2%	6
Cc1ccc(-n2c(C)cc(/C=C3\SC(=O)NC3=O)c2C)cc1	14%	-3%	14	13%	-19%	2
CN1CCN(CCOc2cccc(Cl)c2)CC1	24%	?	-1	?	?	7
CC(=O)N1CCN(c2csc3ccc(F)cc3c2=O)CC1	27%[57 µM]	-17%	·	-40%[59 µM]	-7%	·
CCCCn1c(N)c(N(CCOC)C(=O)c2cc(-c3ccc(F)cc3)nc3ccccc23)c(=O)[nH]c1=O	36%	2%	-7	45µM*	-10%	1
COc1ccc(-c2nn(-c3ccccc3)cc2/C=C2/SC(=S)N(Cc3ccco3)C2=O)c(C)c1	-12%	-34%	-5	-46%	?	1
CCCC(=O)NCc1cc(-c2nn(C)c(=O)c3ccccc23)ccc1OC	23%	?	1	-25%	-4%	4
O=C(CSc1nc2ccccc2s1)Nn1cnnc1	41%	?	11	-25%[12.7 µM]	-16%	0
Cc1cc(=O)[nH]c2nnc(SCc3c(F)cccc3Cl)n12	37%	0%	·	5%[59 µM]	-9%	·
O=C(Nc1ccc(S(=O)(=O)Nc2ccccn2)cc1)c1cccc(Br)c1	9%	-36%	-10	·	-16%	-16
Cc1cc(NC(=O)COc2ccccc2C)ccc1NC(=O)c1cccs1	9%	7%	-1	79µM*	-10%	0
COc1ccc(N2CCN(C(=O)NC3CCCCC3)CC2)cc1	-6%	4%	5	?	-20%	-2
Cc1ccc(Nc2nnc(-c3ccc(C)c(S(=O)(=O)N4CCOCC4)c3)c3ccccc23)c(C)c1	14%	-19%	·	-46%[59 µM]	-21%	·
COc1ccc(C2c3[nH]c4ccccc4c3CCN2C(=O)c2cc3ncccn3n2)c(F)c1 (stereo not drawn)	2%	32µM*	16	20%[12.7 µM]	?	32
COc1cccc(NC(=O)CN(C)C(C)C(=O)N2CCCCC2)c1 (stereo not drawn)	?	·	-10	·	0.32µM*	-23
